Each structure is given as a SMILES string. Measured potencies and affinities stand elsewhere. Unmarked numbers belong to inactive results. The rule behind the calls is not given here.

The target of the test is Melanocortin receptor 4 (Homo sapiens) (UniProt P32245). As to the kind of experiment: MC4R antagonists, dose response, counter-screen for LGR2 antagonist project, cell-based, plate reader, cherry pick (AID 743444). As to conditions: MC4R-expressing cells, antagonist mode; series mostly up to 35 µM; activity change, negative = inhibition: at the top concentration. In general terms: Counterscreens check selectivity or assay interference.
`COc1ccc(S(=O)(=O)N2CCOCC2)cc1NC(=O)COc1ccc(C)cc1`: the “activity change, negative = inhibition” value was 102%.

For the molecule `Oc1ccc(-c2csc(-c3cccnc3)n2)c(O)c1`, the “activity change, negative = inhibition” value was 18.2%.

Take `O=[N+]([O-])c1cc(S(=O)(=O)N2CCCCCC2)ccc1Cl`: the “activity change, negative = inhibition” value was 46.7%.

For `Cc1cccc(Cn2ncc(Cl)c(Cl)c2=O)c1`, the “activity change, negative = inhibition” value was 44.8%.

For the molecule `COc1cc(NC2CCCCC2O)c2nc(-c3ccc(Cl)cc3)ccc2c1` (stereo not given), the “activity change, negative = inhibition” value was 70.1%.

Consider `N#C[C@@H]1[C@H](c2ccc(C#Cc3cccc(F)c3)cc2)[C@@H](CO)N1C(=O)C1CC1`, for which the “activity change, negative = inhibition” value was -26.4%.

`CC(=O)c1ccc(Nc2cc(C)nc3c(C)cc(C)cc23)cc1`: the “activity change, negative = inhibition” value is 33.5%.

On to `CC(C)OC(=O)c1ccc(NCc2cc(O)ccc2O)cc1Cl`, for which the “activity change, negative = inhibition” value is 36.8%.

Turning to `Cc1ccc2nc(C(F)(F)F)c(C#N)c(N)c2c1`, the “activity change, negative = inhibition” value is -23.5%.

For the molecule `COc1ccccc1CN(C)C[C@@H]1OCc2cnnn2CCCC(=O)N([C@H](C)CO)C[C@H]1C`, the “activity change, negative = inhibition” value is 36.4%.

Turning to `CCCCn1nnnc1C(c1cc2ccccc2o1)N1CCN(c2ccncc2)CC1` (stereo not given), the “activity change, negative = inhibition” value was -24.1%.

Take `COC(=O)c1ccc(Nc2cc(C)nc3ccc(C)cc23)cc1`: the “activity change, negative = inhibition” value is 46.1%.

For `COc1ccc(C(=O)CC(Sc2ccccc2N)c2ccc(OC)cc2)cc1` (stereo not given), the “activity change, negative = inhibition” value was -30.1%.

In the case of `CC(C)(C)c1nc2ccc(Cl)cn2c1CC1CCCCC1`, the “activity change, negative = inhibition” value was -36.7%.

As for `O=C(C[C@@H]1C[C@H]2c3cc(NC(=O)c4ccc5c(c4)OCO5)ccc3O[C@H]2[C@@H](CO)O1)NCc1ccc(Oc2ccccc2)cc1`, the “activity change, negative = inhibition” value is 8.8% [at 16 µM].

`O=C(Cn1ncc(Cl)c(Cl)c1=O)N1CCOCC1`: the “activity change, negative = inhibition” value is 12.2%.

On to `Cn1c(=O)c2cc(NC(=O)NCc3ccccc3)ccc2n1C/C=C/c1ccccc1`, for which the “activity change, negative = inhibition” value is -16.3%.

In the case of `COc1ccc(CCNC(=O)C2CCN(S(=O)(=O)c3ccc(Cl)cc3)CC2)cc1OC`, the “activity change, negative = inhibition” value was 48.3%.

Turning to `O=C(c1ccc2c(c1)OCCO2)C1CCN(S(=O)(=O)c2ccc(F)cc2)CC1`, the “activity change, negative = inhibition” value is 68.4%.

As for `C[C@H]1CCCCO[C@@H](CN(C)C(=O)Nc2ccc(C(F)(F)F)cc2)[C@@H](C)CN([C@@H](C)CO)C(=O)c2cc(NC(=O)CCC(F)(F)F)ccc2O1`, the “activity change, negative = inhibition” value is -21.9%.

`C[C@@H]1CN([C@H](C)CO)C(=O)Cc2cc(NC(=O)CCC(F)(F)F)ccc2O[C@@H]1CN(C)CC1CCCCC1`: the “activity change, negative = inhibition” value was 3.39%.

In the case of `CCOCCCn1c(SCc2nc3ccccc3s2)nc2ccccc2c1=O`, the “activity change, negative = inhibition” value is 9.56%.

As for `O=C(Nc1ccc(N2CCN(C(=O)c3ccccc3)CC2)cc1)c1cc2ccccc2o1`, the “activity change, negative = inhibition” value is -16.1%.

As to `COc1ccc(-c2cc(C(F)(F)F)nc(S(=O)(=O)CCCC(=O)Nc3cccc(O)c3)n2)cc1OC`, the “activity change, negative = inhibition” value is 84.3% [at 16 µM].

On to `CCOC(=O)c1c(C)n(C)c2ccc(OCC(O)CNCCc3ccccc3)cc12` (stereo not given), for which the “activity change, negative = inhibition” value is 83.6%.

Consider `CNCc1ccccc1Sc1ccc(O)c(O)c1`, for which the “activity change, negative = inhibition” value was 2.7%.

For `CCCCOc1cc(NCc2ccccc2)c2ncn(C(C)C)c2c1`, the “activity change, negative = inhibition” value was 71.4%.

Regarding `COc1cc(/C=N/Nc2nc(C)nc3c2cnn3-c2ccccc2)ccc1O`, the “activity change, negative = inhibition” value was 25.4%.

Regarding `O=C(c1ccc(CSc2nc3ccncc3[nH]2)cc1)N1CCN(c2cccc(Cl)c2)CC1`, the “activity change, negative = inhibition” value was 42.7%.

For `COc1cccc(C#Cc2ccc([C@@H]3[C@@H](CO)N(C(=O)C4CCC4)[C@H]3C#N)cc2)c1`, the “activity change, negative = inhibition” value was -28.4%.

On to `COc1ccccc1N1CCN(C(=O)c2sc3nc(-c4ccc(F)cc4)cn3c2C)CC1`, for which the “activity change, negative = inhibition” value is -16.4%.

Turning to `c1ccc(COc2cccc(-c3cc4nc(NCCCn5ccnc5)ccn4n3)c2)cc1`, the “activity change, negative = inhibition” value was -3.54%.

In the case of `COc1ccc2cc(C#N)c(Nc3cccc(F)c3)nc2c1`, the “activity change, negative = inhibition” value is 81.7%.

In the case of `Cc1ccc(S(=O)(=O)Nc2ccc3c(c2)C(=O)N([C@H](C)CO)C[C@@H](C)[C@H](CN(C)S(=O)(=O)c2cccs2)OCCCC[C@@H](C)O3)cc1`, the “activity change, negative = inhibition” value was -10.1%.

Take `CCOc1cccc2sc(Nc3nc4ccc(NC(C)=O)cc4s3)nc12`: the “activity change, negative = inhibition” value was 63.6%.

For the molecule `CC(C)c1ccc2c(c1)C(N1CCNCC1)Cc1ccc(F)cc1S2` (stereo not given), the “activity change, negative = inhibition” value was 21.3%.

On to `CC(C)(C)c1ccc(Cn2c(=O)cnc3ccccc32)cc1`, for which the “activity change, negative = inhibition” value was 112%.

Regarding `CC(C)N(C(=O)COC(=O)c1ccccc1C(=O)c1ccc(Cl)c([N+](=O)[O-])c1)C(C)C`, the “activity change, negative = inhibition” value is 94.9%.

Turning to `O=C(CSc1ncnc2[nH]ncc12)Nc1nc(-c2ccc(F)c(F)c2)cs1`, the “activity change, negative = inhibition” value was 74.6%.

As for `Cc1ccc(NC(=O)c2ncn(CC(=O)N3CCN(c4ccccn4)CC3)n2)cc1C`, the “activity change, negative = inhibition” value was 43.8%.

Values taken from PubChem BioAssay.
